Data published in PubChem BioAssay AID1508602 (The Scripps Research Institute Molecular Screening Center, 2020).
Out of some 650,000 compounds screened, about 6,800 (1%) were called active. The sample as a whole holds a higher share of actives than the screen did. A number with no mark means an inactive call. No stated cut-off is given here; in the data, active means activation above about 4.9%; inactive means the rest.

What follows are molecules tested against G-protein coupled receptor 151 (Homo sapiens) (UniProt Q8TDV0) (assay: activates the human receptor GPR151, primary screen, cell-based, PathHunter beta-arrestin, luminescence (AID 1508602;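 further: 0% = median of compound wells and 100% = cells with positive control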)). Details: PathHunter beta-arrestin GPR151 cells, at 11.2 µM, stronger effect = higher value.
Chain of G-protein coupled receptor 151 (Homo sapiens) (Q8TDV0 whole entry, looked up): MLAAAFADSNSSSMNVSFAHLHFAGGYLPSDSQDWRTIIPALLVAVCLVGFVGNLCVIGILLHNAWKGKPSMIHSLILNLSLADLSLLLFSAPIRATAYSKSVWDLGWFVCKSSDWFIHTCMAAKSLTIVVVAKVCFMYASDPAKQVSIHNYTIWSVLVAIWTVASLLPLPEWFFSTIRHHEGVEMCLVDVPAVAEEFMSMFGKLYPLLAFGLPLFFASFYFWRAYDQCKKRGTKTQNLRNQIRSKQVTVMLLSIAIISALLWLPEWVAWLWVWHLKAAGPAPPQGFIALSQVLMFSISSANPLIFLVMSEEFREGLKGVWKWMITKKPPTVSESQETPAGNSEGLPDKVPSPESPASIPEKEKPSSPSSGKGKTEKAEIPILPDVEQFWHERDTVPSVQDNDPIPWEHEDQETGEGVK

SMILES	activation
O=C(Cc1coc2ccc3ccccc3c12)NCc1cccnc1	1.97%
CCCCCCOC(=O)c1cc(C(=O)OCCCCCC)c(C)nc1C	6.55% (active)
CN1CCN(C(=O)c2ccc(-c3nc(NCc4ccccc4)c4ncn(Cc5ccc(C(F)(F)F)cc5)c4n3)cc2)CC1	0.228%
CCOC(=O)C1=CN(c2ccc(OCC)cc2)C=C(C(=O)OCC)C1c1ccc(OC)cc1	0.997%
CCOC(=O)C1=C(C)N=c2s/c(=C\c3ccc(OC)c(Br)c3)c(=O)n2C1c1ccc2c(c1)OCO2 (centres undefined)	3.22%
COc1cc(CN(C(=O)c2cncs2)C2CCCC2)cc(OC)c1OCC1CCCO1 (centres undefined)	-1.02%
COc1ccc(CCNc2cc(C)nc(NCc3ccc4c(c3)OCO4)n2)cc1	-0.591%
CSCCC(NC(C)=O)C(=O)OCC(=O)Nc1nnc(C(C)C)s1 (centres undefined)	-1.34%
Fc1ccccc1OCCSc1nc2ccccc2o1	4.92% (active)
Cc1nn2c(N3CCNCC3)c3c(nc2c1-c1ccccc1)CCC3	-1.05%
CCCCn1c(N)c(N(CC(C)C)C(=O)CCC(=O)O)c(=O)[nH]c1=O	-0.868%
COc1ccc(OC)c(NC(=O)CSc2nnc3[nH]c(=O)c(C)c(C)n23)c1	5.91% (active)
O=S(=O)(c1ccc(F)cc1)N1CCN(CCCc2ccccc2)CC1	5.43% (active)
O=C1NC(=O)c2cc(N3C(=O)c4cccc([N+](=O)[O-])c4C3=O)ccc21	-0.912%
CCOC(=O)c1c(NC(=O)CSc2nc3ccccc3[nH]2)sc2c1CCC2	-0.467%
COc1ccc(CNC(=O)NCc2ccsc2)cc1	-0.956%
Cc1nc(C)c(-c2csc(Nc3ccc(Br)cc3)n2)s1	-0.252%
COc1cc(/C=C/C(=O)O)ccc1OCc1ccccc1F	-0.0946%
COCCCNCc1c(C(=O)O)n(Cc2ccccc2F)c2cc(OC)ccc12	1.64%
COc1ccc(N2CCN(c3ncnc4c3c(-c3ccccc3)cn4-c3ccc(C)cc3)CC2)cc1	-2.7%
Cc1ccc(N2C(=O)CC(NCCN3CCOCC3)C2=O)cc1 (centres undefined)	14% (active)
O=C(Nc1cc(Cl)cc(Cl)c1)c1ccc(F)c(S(=O)(=O)NCc2ccco2)c1	0.664%
O=C(Nc1ccc(F)c(F)c1)c1ccc(N2CC3CC(C2)c2cccc(=O)n2C3)c(NC(=O)c2ccc(Br)o2)c1 (centres undefined)	2.62%

SMILES	activation
C=CCn1c2ccccc2c2nnc(SCc3[nH]c(=O)[nH]c3C(=O)CCCCC(=O)OCC)nc21	9.28% (active)
O=C(O)COc1ccc(N2C(=O)C(=O)/C(=C(\O)c3ccccc3)C2c2ccc(Cl)cc2Cl)cc1 (centres undefined)	6.19% (active)
NC1=NC(=O)/C(=C/c2ccccc2C(F)(F)F)S1	-0.392%
c1cnc(Nc2nc(NCc3cccnc3)c3ncn(C4CCCCC4)c3n2)nc1	-0.529%
CCSCCOC(=O)C1=C(C)NC2=C(C(=O)CC(c3cccs3)C2)C1c1cc(OC)c(O)c([N+](=O)[O-])c1 (centres undefined)	0.362%
CC/C=C\C/C=C\C/C=C\C/C=C\C/C=C\C[C@H]1O[C@H]1CCC(=O)OC	0.982%
COc1ccc(Cl)cc1/C=N/NC(=O)CNc1ccc(C)cc1	0.958%
COc1ccc(CNC(=O)CSc2nnnn2C2CCCCC2)cc1	-1.28%
COc1ccccc1/C=C(/C#N)c1nc2ccccc2[nH]1	-0.79%
CCOC(=O)c1sc2nc(SCc3ccc(Cl)cc3)n(Cc3cccc(Cl)c3)c(=O)c2c1C	-0.446%
C=CCN(c1ccc(C(=O)Nc2ccc(Br)c(Cl)c2)cc1)S(C)(=O)=O	0.888%
COc1ccccc1C(=O)N1CCN2C(=O)CN(C)C(=O)[C@H]2C1	1.54%
Cc1c2cnn(-c3ccccc3)c(=O)c2c(C)n1CCCC(=O)N1CCN(C)CC1	0.178%
O=C(Cc1cccc2ccccc12)Nc1ncn[nH]1	0.255%
CCCCCC(=O)N/N=C(\C)c1ccc(O)cc1	-1.26%
O=C(c1ccc(N2CCC(NCc3cccc(F)c3F)CC2)cc1)N1CCCC(CO)C1 (centres undefined)	0.257%
COc1cc([N+](=O)[O-])ccc1NC(=S)NCc1cc(C)n(C)n1	6.53% (active)
CC1CCCCN1C(=O)c1cc2c(=O)n(C)c3ccccc3c2s1 (centres undefined)	5.42% (active)
CC1Cc2ccccc2N1S(=O)(=O)c1nnc(NC(=O)c2ccc(F)cc2)s1 (centres undefined)	-0.611%
CCOC(=O)c1cnc2c(C)c(Cl)ccc2c1Nc1cccc(C)c1	1.7%
Cc1ccc(S(=O)(=O)Oc2ccc(/C=C3\SC(N)=NC3=O)cc2)cc1	-0.455%
CC(=O)c1c(C)[nH]c(C(=O)CN2CCN(C(=O)c3ccccc3)CC2)c1C	0.331%
CCN(CC)C(=O)Cn1ncc2c3ccccc3n(Cc3ccccc3)c2c1=O	-0.284%

SMILES	activation
Cc1ccc2cc(C#N)c(SCCO)nc2c1	6.39% (active)
CCN1CCN(C(=O)C(C)Oc2ccc(Cl)cc2Cl)CC1 (centres undefined)	-0.795%
Cc1ccc(CNC(=O)CCC2CCCN(C(=O)c3cccc(-c4ccco4)c3)C2)o1 (centres undefined)	-0.6%
CC(C)CC(NS(=O)(=O)c1ccc2c(c1)oc(=O)n2C)C(=O)N1CCC(C)CC1 (centres undefined)	-0.109%
CCN(CC)C(=O)Cn1cnc2sc(C(=O)NCc3ccc(Cl)cc3)c(C)c2c1=O	0.437%
C=CCSc1nnc(-c2cc(N(C)C)nc(N(C)C)n2)n1C	3.52%
COc1cc2c(cc1/C=C(\C#N)c1nc3ccccc3[nH]1)OCO2	0.566%
CCn1c(C)c(CCC(=O)NN2CCOCC2)c(=O)n2nc(-c3ccccc3OC)cc12	-0.283%
CCc1cccc(CC)c1NC(=O)CCS(=O)(=O)c1ccc2c(c1)SCC(=O)N2	-0.523%
O=C(Nc1ccccc1)NC1(C(=O)Nc2ccc(F)cc2F)CCCCC1	0.408%
Clc1ccccc1C1C=C(c2ccc(I)cc2)Nc2nnnn21 (centres undefined)	13.5% (active)
CC(C)(C)S(=O)(=O)Nc1nccnc1-c1ccc2c(c1)OCO2	-0.466%
COc1ccc(N2C(=O)C3CCCN3C2c2cccc(OC)c2)cc1 (centres undefined)	6.4% (active)
Cc1cc(N2CCOCC2)ccc1C=C1C(=O)c2ccccc2C1=O	5.28% (active)
COc1cccc(N(CC(=O)NCCSc2ccccn2)S(C)(=O)=O)c1	1.03%
Cc1cccc(Nc2nnc(SCC(=O)N3CCCC3=O)s2)c1C	-1.1%
Cn1cccc1CC(=O)N/N=C\c1c(Cl)cccc1Cl	0.023%
CC(C)NC(=O)CSc1nccn1Cc1ccco1	0.992%
CCOC(=O)c1c(NC(=O)C(C)Sc2nnc(CNC(=O)COc3ccccc3)n2-c2cccc(Cl)c2)sc2c1CCC2 (centres undefined)	-0.72%
COc1ccc([N+](=O)[O-])cc1NC(=O)C1CC(Cl)=CCC1C(=O)O (centres undefined)	6.77% (active)
CCOCCc1nnc(NC(=O)CC(C)(C)C)s1	-0.508%
CCCCC(CCCC)=N/N=C1\NC(=O)C(CC(=O)O)S1 (centres undefined)	-1.58%
Cc1cc(C)cc(OCC(=O)NNC(=O)c2cccc(Cl)c2)c1	0.56%

SMILES	activation
O=C(CCc1nnc(CCCCc2ccccc2)o1)N1CCC(N2CCSCC2)CC1	7% (active)
COCCNC(=O)c1cccc(-n2c(=S)[nH]c3cc(Cl)ccc3c2=O)c1	1.05%
CC1=C(C(=O)OCC2CCCO2)C(c2ccccc2F)C2=C(CCCC2=O)N1 (centres undefined)	0.289%
CCN(Cc1ccccc1)C(=O)Nc1ccc(-c2cn[nH]c2)cc1OCCN(C)C	0.0869%
COc1ccc(OC)c(-c2cc(Cl)c3c(c2)CC(CNC(=O)CSC)O3)c1 (centres undefined)	0.143%
CCC(C(=O)N1CCN(C)CC1)n1c(C)c2cnn(-c3ccccc3)c(=O)c2c1C (centres undefined)	-1.42%
CC(=O)N1CCN(Cc2ccc3c(c2)CN(Cc2c[nH]c4ccccc24)CCO3)CC1	2.78%
COc1ccc(OC)c(NC(=O)CN(c2cccc(C)c2C)S(C)(=O)=O)c1	5.98% (active)
COc1ccc(CN2CCOc3ccc(C(C)(O)CN(C)C)cc3C2)c(Cl)c1OC (centres undefined)	-0.16%
Cc1cccc(NC(=O)CN2C(=O)S/C(=C\c3ccc(Br)s3)C2=O)c1	1.12%
Cc1cc(C)c2c(=O)[nH]c(SCC(=O)c3ccc(F)cc3)nc2n1	3.2%
COc1cc(NC(=O)CSc2ncccc2-c2nc3ccccc3[nH]2)cc(OC)c1	-2.5%
Cc1ccc(S(=O)(=O)N/N=C/c2c[nH]c3ccc(Br)cc23)cc1	0.63%
Cc1c(C(=O)Nc2ccc(F)cc2Cl)sc2ncn(CC(=O)N3CCOCC3)c(=O)c12	-1.55%
Nc1nc(SCc2cccc3ccccc23)c2[nH]cnc2n1	-0.0695%
CCOc1ccccc1CNCC(C)O (centres undefined)	-1.22%
O=C1CCN(Cc2cc(F)cc(F)c2)CCN1Cc1ccc(Cl)s1	-0.0282%
NC(=O)CN(c1ccccc1)S(=O)(=O)c1ccccc1[N+](=O)[O-]	0.204%
C/C(=N/N1CCN(Cc2ccc(C)cc2C)CC1)c1ccc([N+](=O)[O-])cc1	9.21% (active)
OCCNc1ncnc2nc(-c3ccccc3)[nH]c12	0.187%
